Cy5 interf NS3h: Cy5 fluorescence interference, HCV helicase counter-screen | Cy5-dT15 DNA with NS3h; actives lie on both sides; signal over control mean, under 1 quenches | fluorescence interference ratio at 100 µM | hit rate 6% among 16,000;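 active means compound fluorescence over control fluorescence at most 0.8, a quencher, or at least a set upper limit, an enhancer; inactive means ratio between 0.8 and the set upper limit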
NS3h inh CB: hepatitis C NS3 helicase inhibition, primary screen; NS3h Cy5-dT15 DNA binding, fluorescence polarization; inhibition, % at 100 µM; hit rate 1.6% among 16,000; AID 687043;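 active means inhibition above the average over every tested compound plus 3 SD, cut at about 40% in these data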
A number is an active result. Sampled rows, rich in hits. Any-hit rate of the full collection: about 6.8%.

For COc1ccc(OC)c(N(CC(=O)Nc2ccccc2Br)S(C)(=O)=O)c1 the results were Cy5 interf NS3h inactive and NS3h inh CB inactive.
For Cc1cccc(C)c1NC(=S)NC(=O)/C=C/c1ccccc1 the results were Cy5 interf NS3h inactive and NS3h inh CB inactive.
Cc1ccc(-c2nc3ccccn3c2NC(=O)c2ccc(Cl)cc2)cc1 was read as Cy5 interf NS3h inactive and NS3h inh CB inactive.
COc1cc(C(=O)Nc2c(C)cccc2C(C)C)c(Br)c(OC)c1OC was read as Cy5 interf NS3h 1.2 and NS3h inh CB inactive.
CCOc1ccc2nc(SCC(=O)Nc3cccc(C)c3)sc2c1 was read as Cy5 interf NS3h 0.61 and NS3h inh CB inactive.
For COc1ccccc1C(=O)N1CCN(C(=O)COc2ccc(Cl)cc2)CC1 the results were Cy5 interf NS3h inactive and NS3h inh CB inactive.
`O=C1NC(=O)N(c2cccc(F)c2)C(=O)/C1=C/c1ccc(O)c(Cl)c1` gave Cy5 interf NS3h inactive and NS3h inh CB inactive.
For CC(/C=C1\SC(=S)N(C(Cc2ccccc2)C(=O)O)C1=O)=C\c1ccccc1 (stereo unspecified) the results were Cy5 interf NS3h inactive and NS3h inh CB inactive.
N#Cc1c(-c2cc(Br)cs2)c2c(=O)[nH]c(=O)[nH]c2[nH]c1=O was read as Cy5 interf NS3h 1.21 and NS3h inh CB inactive.
COCCCNC(=O)c1ccc(N(C)S(=O)(=O)c2ccccc2)cc1 was read as Cy5 interf NS3h inactive and NS3h inh CB inactive.
Screening CC(=O)N1CCN=C1Nc1c(Cl)cccc1Cl returned Cy5 interf NS3h 0.6 and NS3h inh CB inactive.
For Cc1ccc(/C=C2/NC(=S)NC2=O)s1 the results were Cy5 interf NS3h inactive and NS3h inh CB inactive.
For COC(=O)C1=C(C)NC2=C(C(=O)c3ccccc32)C1c1ccc(I)o1 (stereo unspecified) the results were Cy5 interf NS3h inactive and NS3h inh CB inactive.
Clc1ccc(C(Sc2ncn[nH]2)c2ccccc2)cc1 (stereo unspecified) was read as Cy5 interf NS3h inactive and NS3h inh CB inactive.
CN1C(=O)C(=Cc2ccc(OCc3cccc(C(=O)O)c3)cc2)C(=O)N(C)C1=O was read as Cy5 interf NS3h inactive and NS3h inh CB inactive.
For O=C(c1cc(N2CCOCC2)c(F)cc1[N+](=O)[O-])N1CCOCC1 the results were Cy5 interf NS3h 0.68 and NS3h inh CB inactive.
Screening O=[N+]([O-])c1ccc(N2CCN(S(=O)(=O)c3ccc(Cl)cc3)CC2)cc1N1CCOCC1 returned Cy5 interf NS3h inactive and NS3h inh CB inactive.
`CCOC(=O)c1ccc(NC(=O)CN(c2cc(OC)ccc2OC)S(C)(=O)=O)cc1` gave Cy5 interf NS3h inactive and NS3h inh CB inactive.
`Cc1cc(=O)oc2cc3cc(C)n(C)c3cc12` gave Cy5 interf NS3h inactive and NS3h inh CB inactive.
Screening Cn1c(-n2c(CCCN3C(=O)c4ccccc4C3=O)nc3ccccc3c2=O)nc2ccccc21 returned Cy5 interf NS3h 0.67 and NS3h inh CB inactive.
`N#CC1=C(Nc2ccc(Cl)cc2)CCC1` gave Cy5 interf NS3h inactive and NS3h inh CB inactive.
For O=C(Nc1ccc2oc(-c3ccccc3)nc2c1)c1ccccc1I the results were Cy5 interf NS3h inactive and NS3h inh CB inactive.
For CCOc1c(Br)cc(/C=C2\C(=O)NC(=O)N(c3ccc(OC)cc3)C2=O)cc1OC the results were Cy5 interf NS3h inactive and NS3h inh CB inactive.
For COc1cc(C(=O)NCCC(C)C)c([N+](=O)[O-])cc1OC the results were Cy5 interf NS3h inactive and NS3h inh CB inactive.
Screening COc1ccc(/C=C/C(=O)N2CCC(C)CC2)cc1Br returned Cy5 interf NS3h 0.62 and NS3h inh CB inactive.
CC(=C(C#N)C#N)c1ccc2c(c1)OCO2 was read as Cy5 interf NS3h 0.74 and NS3h inh CB inactive.
Screening CC(C)COc1ccc(C(=O)Nc2ccc(N3CCOCC3)cc2)cc1 returned Cy5 interf NS3h inactive and NS3h inh CB inactive.
Cc1c(OCC(=O)c2ccccc2)ccc2c1oc(=O)c1ccccc12 was read as Cy5 interf NS3h inactive and NS3h inh CB inactive.
For C(=N/n1cnnc1)/c1cc2ccccc2[nH]1 the results were Cy5 interf NS3h 0.741 and NS3h inh CB inactive.
For O=C(Nc1ccc(N2CCOCC2)cc1)c1ccc2c(c1)OCCO2 the results were Cy5 interf NS3h inactive and NS3h inh CB inactive.
Screening COc1cc(C=C2C(=O)N(C)C(=O)N(C)C2=O)cc(Cl)c1OCCOc1ccccc1 returned Cy5 interf NS3h inactive and NS3h inh CB inactive.
COc1ccc(N(CC(=O)Nc2ccc(OC)cc2OC)S(C)(=O)=O)cc1 was read as Cy5 interf NS3h inactive and NS3h inh CB inactive.
Screening CCN(CC)CCN1C(=O)C(O)=C(C(=O)/C=C/c2ccccc2)C1c1ccc(F)cc1 (stereo unspecified) returned Cy5 interf NS3h inactive and NS3h inh CB inactive.
`COc1cc(/C=N\N2C(=O)CSC2=S)ccc1OCCOc1cc(C)ccc1C(C)C` gave Cy5 interf NS3h 1.2 and NS3h inh CB inactive.
`O=C1C=CC(=O)N1c1ccccc1SC(F)(F)F` gave Cy5 interf NS3h 0.79 and NS3h inh CB 45.
`COc1ccc(CCNC(=O)c2ccc(N(Cc3ccc(Cl)cc3)S(C)(=O)=O)cc2)cc1OC` gave Cy5 interf NS3h 0.75 and NS3h inh CB inactive.
For COc1cc(/C=C(\C#N)c2ccc([N+](=O)[O-])cc2)c(Br)c(Br)c1O the results were Cy5 interf NS3h inactive and NS3h inh CB inactive.
CC(=O)c1ccc2c(c1)c1ccccc1n2C was read as Cy5 interf NS3h inactive and NS3h inh CB inactive.
`COc1ccc2oc(C(F)F)cc(=O)c2c1` gave Cy5 interf NS3h inactive and NS3h inh CB inactive.
For NS(=O)(=O)c1ccc(NC(=O)c2ccc(Oc3ccccc3)cc2)cc1 the results were Cy5 interf NS3h 1.2 and NS3h inh CB inactive.
`Cc1ccc(NC(=O)C(=O)NCC(C)C)cc1` gave Cy5 interf NS3h inactive and NS3h inh CB inactive.
For COC(=O)c1c(NC(=O)Nc2ccc(Cl)c(Cl)c2)sc2c1CCC2 the results were Cy5 interf NS3h 1.2 and NS3h inh CB inactive.
CC(C)(C)NC(=O)c1nn2c(C(F)(F)F)cc(-c3ccccc3)nc2c1Br was read as Cy5 interf NS3h 0.64 and NS3h inh CB inactive.
`O=C1NC(=S)N/C1=C\c1ccc(Oc2ccc([N+](=O)[O-])cn2)cc1` gave Cy5 interf NS3h inactive and NS3h inh CB inactive.
Screening O=C1C(=Cc2cccc(Cl)c2)C(=O)c2ccccc21 returned Cy5 interf NS3h inactive and NS3h inh CB inactive.
Screening Cc1ccc(S(=O)(=O)N(CC(O)CN(CC(C)C)CC(C)C)c2cccc(C)c2)cc1 (stereo unspecified) returned Cy5 interf NS3h 0.77 and NS3h inh CB inactive.
COc1c(Cl)cc(C(=O)N2CCN(c3ccc([N+](=O)[O-])c(NC4CC4)c3)CC2)cc1Cl was read as Cy5 interf NS3h inactive and NS3h inh CB inactive.
For CCOc1ccc(C(=O)Nc2cccc([N+](=O)[O-])c2)cc1Cl the results were Cy5 interf NS3h 0.57 and NS3h inh CB inactive.
COc1ccc(N2C(=O)NC(=O)/C(=C/c3cc(Br)c(OCCOc4ccccc4OC)c(OC)c3)C2=O)cc1 was read as Cy5 interf NS3h inactive and NS3h inh CB inactive.
Screening CC1(C)CC(=O)C(C=NC(N)=O)=C(O)C1 returned Cy5 interf NS3h inactive and NS3h inh CB inactive.
Screening O=C1NC(=S)N/C1=C/c1ccc(OCc2ccccc2)c(Br)c1 returned Cy5 interf NS3h inactive and NS3h inh CB inactive.
